PubChem BioAssay
Calls of active or inactive are those of the source.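 How the source made its calls, unless noted: active means at least 20% inhibition of 6-phosphogluconate dehydrogenase activity; inactive means the rest.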

Tested on: not listed separately
Test: decreased DLD-1 cellular survival, CellTiter-Glo luminescent readout, NPC compound collection, primary HTS (AID 1117346;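 active means compounds that lower survival of DLD-1 colon cancer cells in the luminescence readout, no cutoff given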)
Details: DLD-1 viability, CellTiter-Glo luminescence; at 20 µM (top of the series)
For `CC(C)(C)c1ccc(C(O)CCCN2CCC(C(O)(c3ccccc3)c3ccccc3)CC2)cc1` (stereo unspecified), the viability decrease (inhibition) was 103% (active). In the case of `O=C(NCC1CCCCN1)c1cc(OCC(F)(F)F)ccc1OCC(F)(F)F` (stereo unspecified), the viability decrease (inhibition) is reported as -7.6% (inactive). In the case of `O=C(O)COCCN1CCN(C(c2ccccc2)c2ccc(Cl)cc2)CC1` (stereo unspecified), the viability decrease (inhibition) is reported as 8.8% (inactive). With `CC(C)c1c(C(=O)Nc2ccccc2)c(-c2ccccc2)c(-c2ccc(F)cc2)n1CC[C@@H](O)C[C@@H](O)CC(=O)O` the viability decrease (inhibition) was 68.1% (active). For `Cc1ccc(/C(=C\CN2CCCC2)c2ccccn2)cc1`, the viability decrease (inhibition) was -45.1% (inactive). For `CC(C)(C)CC(C)(C)c1ccc(OCCOCC[N+](C)(C)Cc2ccccc2)cc1`, the viability decrease (inhibition) was 106% (active). With `Clc1ccccc1CN1CCc2sccc2C1` the viability decrease (inhibition) was 32.4% (inactive). With `C[N+]1(C)CCC(OC(=O)C(O)(c2ccccc2)C2CCCC2)C1` (stereo unspecified) the viability decrease (inhibition) was 2% (inactive). With `CN1[C@@H]2CC(OC(=O)[C@H](CO)c3ccccc3)C[C@H]1[C@@H]1O[C@@H]12` (stereo partly specified) the viability decrease (inhibition) was -0.6% (inactive). In the case of `CC(C)(C(=O)O)c1ccc(C(O)CCCN2CCC(C(O)(c3ccccc3)c3ccccc3)CC2)cc1` (stereo unspecified), the viability decrease (inhibition) is reported as -0.4% (inactive). With `CC(C)n1c(/C=C/[C@@H](O)C[C@@H](O)CC(=O)O)c(-c2ccc(F)cc2)c2ccccc21` the viability decrease (inhibition) was 50.2% (active). With `CN(C)C(=N)N=C(N)N` the viability decrease (inhibition) was -1.55% (inactive). For `O=C(O)c1cn(C2CC2)c2cc(N3CCNCC3)c(F)cc2c1=O`, the viability decrease (inhibition) was -5% (inactive). In the case of `COc1ccc(-c2nc3ccc(C4=NNC(=O)CC4C)cc3[nH]2)cc1` (stereo unspecified), the viability decrease (inhibition) is reported as 52.3% (active). For `O=S(=O)(c1cccc2cnccc12)N1CCCNCC1`, the viability decrease (inhibition) was 15.4% (inactive). For `CS(=O)(=O)c1ccc([C@@H](O)[C@@H](CF)NC(=O)C(Cl)Cl)cc1`, the viability decrease (inhibition) was 13.6% (inactive). In the case of `C[C@@H](O[C@H]1OCCN(Cc2n[nH]c(=O)[nH]2)[C@H]1c1ccc(F)cc1)c1cc(C(F)(F)F)cc(C(F)(F)F)c1`, the viability decrease (inhibition) is reported as 100% (active). In the case of `NCCCC(O)(P(=O)(O)O)P(=O)(O)O`, the viability decrease (inhibition) is reported as -3.8% (inactive). With `CC1(C)[C@H](C(=O)O)N2C(=O)C[C@H]2S1(=O)=O` the viability decrease (inhibition) was 3.8% (inactive). With `O=C(O)CCn1c2c(c3ccccc31)C[C@H](NS(=O)(=O)c1ccc(F)cc1)CC2` the viability decrease (inhibition) was -0.3% (inactive).

Biological target: 6-phosphogluconate dehydrogenase, decarboxylating (Homo sapiens) (UniProt P52209)
Sequence (P52209 whole entry, looked up): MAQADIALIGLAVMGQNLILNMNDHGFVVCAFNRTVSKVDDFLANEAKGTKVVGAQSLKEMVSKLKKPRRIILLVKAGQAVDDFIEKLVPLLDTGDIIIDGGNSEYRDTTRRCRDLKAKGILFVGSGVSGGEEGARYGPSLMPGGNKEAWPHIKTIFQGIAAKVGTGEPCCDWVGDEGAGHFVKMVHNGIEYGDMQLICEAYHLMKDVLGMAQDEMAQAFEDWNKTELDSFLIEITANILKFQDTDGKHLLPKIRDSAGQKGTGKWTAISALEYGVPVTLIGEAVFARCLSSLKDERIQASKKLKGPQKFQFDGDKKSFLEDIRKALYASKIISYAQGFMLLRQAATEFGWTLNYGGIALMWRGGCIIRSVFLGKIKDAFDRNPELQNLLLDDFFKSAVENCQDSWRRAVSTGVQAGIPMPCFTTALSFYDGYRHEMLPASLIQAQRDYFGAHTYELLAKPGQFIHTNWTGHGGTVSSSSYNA
Test: 6PGD enzyme inhibitors, primary screen, biochemical, human, recombinant enzyme, NADPH absorbance (AID 1159550)
Details: recombinant 6PGD, NADPH absorbance 341 nm; at 10 µM; stronger effect = higher value
With `CO[C@H]1/C=C/O[C@@]2(C)Oc3c(C)c(O)c4c(O)c(c(/C=N/N5CCN(C)CC5)c(O)c4c3C2=O)NC(=O)/C(C)=C/C=C/[C@H](C)[C@H](O)[C@@H](C)[C@@H](O)[C@@H](C)[C@H](OC(C)=O)[C@@H]1C` the inhibition was 18.2% (inactive). In the case of `CC(C)c1c(C(=O)Nc2ccccc2)c(-c2ccccc2)c(-c2ccc(F)cc2)n1CC[C@@H](O)C[C@@H](O)CC(=O)O`, the inhibition is reported as 17.2% (inactive). For `CC[C@H](C(=O)[C@@H](C)[C@@H](O)[C@H](C)[C@@H]1O[C@@H]([C@@H](CC)C(=O)O)CC[C@@H]1C)[C@H]1O[C@]2(C=C[C@@H](O)[C@]3(CC[C@@](C)([C@H]4CC[C@](O)(CC)[C@H](C)O4)O3)O2)[C@H](C)C[C@@H]1C`, the inhibition was 2.61% (inactive). With `COc1ccc2c(c1)O[C@@H]1c3ccc(OC)cc3OC[C@H]21` the inhibition was 0.294% (inactive). With `C=C1C(CCl)(CCl)C2(Cl)C(Cl)C(Cl)C1(Cl)C2(Cl)Cl` (stereo unspecified) the inhibition was -11.7% (inactive). With `CC(=O)c1ccc(O)c(CC=C(C)C)c1` the inhibition was 18.5% (inactive). With `CC(=O)O[C@H]1C[C@@H](O)C(C)(C)[C@@H]2C[C@@H](OC(C)=O)[C@]3(C)[C@H](CC[C@@]4(C)[C@@H](c5ccoc5)OC(=O)[C@H]5O[C@@]534)[C@@]12C` the inhibition was 1.48% (inactive). In the case of `C=C[C@@H]1CN2CC[C@@H]1C[C@@H]2[C@@H](O)c1ccnc2ccc(OC)cc12`, the inhibition is reported as 8.78% (inactive). With `Cc1ccc(/C(=C\CN2CCCC2)c2ccccn2)cc1` the inhibition was 2.89% (inactive). With `CC(C)(C)CC(C)(C)c1ccc(OCCOCC[N+](C)(C)Cc2ccccc2)cc1` the inhibition was -3.07% (inactive). In the case of `CC1=CCCC(C)=CCC(C)(C)C=CC1`, the inhibition is reported as -0.753% (inactive). With `Cc1ccc(C(C)C)c(O)c1C(=O)O` the inhibition was 7.11% (inactive). With `CN1[C@@H]2CC(OC(=O)[C@H](CO)c3ccccc3)C[C@H]1[C@@H]1O[C@@H]12` (stereo partly specified) the inhibition was 6.42% (inactive). With `C[C@H](CCC(=O)O)C1CC[C@H]2[C@@H]3CC[C@H]4C[C@H](O)CC[C@]4(C)[C@H]3C[C@H](O)[C@]12C` (stereo partly specified) the inhibition was -1.43% (inactive). In the case of `CN(C)C(=N)N=C(N)N`, the inhibition is reported as 10.4% (inactive). For `O=C(O)c1cn(C2CC2)c2cc(N3CCNCC3)c(F)cc2c1=O`, the inhibition was -0.391% (inactive). With `CCC(C)C(N)C1=NC(C(=O)NC(CC(C)C)C(=O)NC(CCC(=O)O)C(=O)NC(C(=O)NC2CCCCNC(=O)C(CC(N)=O)NC(=O)C(CC(=O)O)NC(=O)C(Cc3cnc[nH]3)NC(=O)C(Cc3ccccc3)NC(=O)C(C(C)CC)NC(=O)C(CCCN)NC2=O)C(C)CC)CS1` (stereo unspecified) the inhibition was -5.55% (inactive). With `COc1ccc2c(=O)ccoc2c1` the inhibition was -1.53% (inactive). In the case of `CC(=O)OC1CCC2(C)C(=CCC3C2CCC2(C)C(C(C)CCCC(C)C)CCC32)C1` (stereo unspecified), the inhibition is reported as 13.3% (inactive). For `C[C@H]1[C@@H](O)O[C@@H]2OC3(C)CC[C@H]4[C@H](C)CC[C@@H]1[C@@]24OO3`, the inhibition was -22.8% (inactive). In the case of `CC(=O)O[C@H]1C[C@@H](OC(C)=O)C(C)(C)[C@@H]2C[C@@H](O)[C@@]3(C)[C@H](CC[C@]4(C)[C@@H](c5ccoc5)OC(=O)[C@H]5O[C@@]534)[C@@]12C`, the inhibition is reported as 13.5% (inactive). For `CCC[C@H]1CC2=C(C[C@@H](CC)CC3=C1C(=O)OC3=O)C(=O)OC2=O`, the inhibition was -4.81% (inactive). With `CC1(C)C=CC(=O)[C@]2(C)[C@H]3CC[C@@]4(C)[C@H](c5ccoc5)OC(=O)[C@H]5O[C@]54[C@]3(C)C(=O)C[C@@H]12` the inhibition was -8.35% (inactive). In the case of `C#CCCCCCCCCCCCC(=O)CC(O)COC(C)=O` (stereo unspecified), the inhibition is reported as -5.7% (inactive). In the case of `NCC1O[C@@H](O[C@H]2C(O)C(O[C@@H]3OC(CO)[C@H](O)[C@H](N)C3O)[C@@H](N)C[C@H]2N)C(O)[C@@H](O)[C@H]1O` (stereo partly specified), the inhibition is reported as -2.65% (inactive). With `CC(C)CCCC(C)C1CCC2C3CC(=O)[C@H]4CC(O)CCC4(C)C3CCC12C` (stereo partly specified) the inhibition was -4.09% (inactive).
